Results published in PubChem BioAssay (NCATS).
Values joined by “and” are separate entries in the source; they are usually repeats but may differ in a detail not shown here. Identical values can stand only once. Records with an inconclusive call do not appear. Entries that show only a call come without a potency. Active and inactive are the calls of the source. Unless noted, the call rests on the fitted dose curve; in most records, active means well fitted curve in the direction sought with a large enough effect; inconclusive means small, poorly fitted or top-dose-only effect, or another doubt; inactive means no such curve, though single readings can be large; an effect the other way counts as inactive or inconclusive.

Tests used:
[1] = Primary qHTS for small molecule stabilizers of the endoplasmic reticulum resident proteome: Secreted ER Calcium Modulated Protein (SERCaMP) assay (AID 1508630); conditions: SH-SY5Y GLuc-SERCaMP (Gaussia luciferase released on ER calcium loss) secretion, thapsigargin, luminescence; series mostly up to 38.4 µM
In short: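 The SH-SY5Y reporter protocol was run at 3 concentrations up to 38.3 uM (primary) or 11 concentrations (follow-up): 16 h compound, 100 nM thapsigargin for 4 h, then extracellular luciferase luminescence.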

[2] = A High-Content qHTS Against Drug Library for the Identification of Small Molecules that Inhibit DYT1 Early Onset Primary Dystonia-Associated Cell Pathology (AID 1645839; calls by dose curve); conditions: HEK293 Flp-In EGFP-delE TorsinA, punctate imaging, 48 h; series mostly up to 91.7 µM
In short: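 Induced EGFP-delE TorsinA cells are imaged after 48 h of compound treatment. Punctate fusion-protein distribution gives the %pathology value, while nuclei counts flag toxicity. Wild-type EGFP-hTOR1A cells define the normal pattern.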

[3] = molecular target: Cytochrome P450 2D6 (Homo sapiens) (UniProt P10635); assay: Cytochrome P450 family 2 subfamily D member 6 (CYP2D6) small molecule antagonists: luciferase biochemical (cell-free) qHTS assay (AID 1645840; active means well fitted curve in the direction sought with a large enough effect in the repeat runs; an effect the other way counts as inactive or inconclusive; further: nearly all actives have a fitted effect of over 55% in size; further: potency means the concentration at half of the fitted maximal effect); conditions: P450-Glo CYP2D6 enzyme, luciferin luminescence, 1 h; series mostly up to 57.4 µM
In short: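 P450-Glo CYP2D6 system: proluciferin substrate converted by enzyme to luciferin, read by luminescence proportional to activity. Enzyme-substrate mix with compound 10 min at room temperature, then NADPH regeneration 1 h before detection reagent.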

[4] = Primary qHTS to identify inhibitors of SARS-CoV-2 cell entry (AID 1645846; calls by dose curve; further: nearly all actives have a fitted effect of over 45% in size; further: potency means the concentration at half of the fitted maximal effect); conditions: SARS-CoV-2 pseudovirus cell entry assay, luminescence; activity change, negative = inhibition: at 57.1 µM (top of the series) unless noted; series mostly up to 57.1 µM
In short: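 Data are normalized to wells receiving SARS-CoV-2-S pseudoparticles and those given bald particles. Entry signal was luciferase luminescence in stable hACE2 Expi293F cells, 48 hr post-infection, after 1 hr compound pretreatment.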

[5] = molecular target: Cytochrome P450 2C9 (Homo sapiens) (UniProt P11712); assay: Cytochrome P450 family 2 subfamily C member 9 (CYP2C9) small molecule antagonists: luciferase biochemical (cell-free) qHTS assay (AID 1645842; active means well fitted curve in the direction sought with a large enough effect in the repeat runs; an effect the other way counts as inactive or inconclusive; further: nearly all actives have a fitted effect of over 55% in size; further: potency means the concentration at half of the fitted maximal effect); conditions: P450-Glo CYP2C9 enzyme assay, luciferin luminescence; series mostly up to 57.4 µM
In short: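 P450-Glo CYP2C9 system: proluciferin substrate with enzyme in mix containing 0.4% BSA, 10 min at room temperature, then NADPH regeneration solution added and incubated 1 h at 37C. Detection reagent stopped reaction; luminescence read after 20 min as RLU.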

[6] = Primary qHTS for inhibitors of nuclear receptor binding SET domain protein 2 (NSD2) in an isogenic RCH-ACV NSD2 p.E1099K mutant (9B) (AID 1645876); conditions: RCH-ACV NSD2 E1099K (9B) viability, CellTiter-Glo, 72 h; series mostly up to 44.9 µM; further: nearly all actives have a fitted effect of over 70% in size; further: potency means the concentration at half of the fitted maximal effect
[7] = Primary qHTS for inhibitors of nuclear receptor binding SET domain protein 2 (NSD2) in an RCH-ACV wild type WT cells (2C) (AID 1645877); conditions: RCH-ACV (leukaemia line) NSD2 WT (2C) viability, CellTiter-Glo, 72 h; series mostly up to 44.9 µM; further: nearly all actives have a fitted effect of over 70% in size; further: potency means the concentration at half of the fitted maximal effect
[8] = Cytotoxicity counterscreen for inhibitors of SARS-CoV-2 cell entry (AID 1645845; calls by dose curve; further: nearly all actives have a fitted effect of over 50% in size; further: potency means the concentration at half of the fitted maximal effect); conditions: cell viability (SARS-CoV-2 entry assay cells); series mostly up to 57.1 µM
In short: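 After a 15 min room-temperature ATPLite 1step step, luminescence reflected ATP remaining in HEK293-ACE2 cells exposed to compound for 1 h plus 48 h at 37 C, with percent activity set by cell and no-cell controls.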

[9] = molecular target: Rap guanine nucleotide exchange factor 3 (Homo sapiens) (UniProt O95398); assay: Confirmatory qHTS for antagonist of cAMP-regulated guanine nucleotide exchange factor 3 (EPAC1) (AID 1645880); conditions: EPAC1 Rap1B-BODIPY-GDP exchange, fluorescence; series mostly up to 115 µM; further: nearly all actives have a fitted effect of over 55% in size
In short: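 Released BODIPY-GDP fluoresces less than Rap1-bound BODIPY-GDP; the signal is followed at 480/540 nm at 5-min intervals over 30 min, after 5 min at room temperature. Reactions contain 100 nM EPAC1, 250 nM RAP1B-BODIPY-GDP and 50 uM GDP; results are normalized to ATA and DMSO.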

[10] = molecular target: Rap guanine nucleotide exchange factor 3 (Homo sapiens) (UniProt O95398); assay: Confirmatory qHTS for agonist of cAMP-regulated guanine nucleotide exchange factor 3 (EPAC1) (AID 1645881); conditions: EPAC1 Rap1B BODIPY-GDP exchange fluorescence, 100% = cAMP control response; series mostly up to 154 µM;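 further: EPAC1 catalysed release of BODIPY-GDP from Rap1B seen as fluorescence loss; nearly all actives have a fitted effect of over 75% in size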
[11] = molecular target: Rap guanine nucleotide exchange factor 4 (Homo sapiens) (UniProt Q8WZA2); assay: Confirmatory qHTS for agonist of cAMP-regulated guanine nucleotide exchange factor 4 (EPAC2) (AID 1645884); conditions: EPAC2 GEF activity, Rap1B-BODIPY-GDP fluorescence, percent relative to cAMP agonist control; series mostly up to 154 µM;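 further: nucleotide exchange releases bodipy-GDP from Rap1 and this lowers its fluorescence; nearly all actives have a fitted effect of over 65% in size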
[12] = molecular target: Rap guanine nucleotide exchange factor 3 (Homo sapiens) (UniProt O95398); assay: Counterscreen qHTS for antagonist of cAMP-regulated guanine nucleotide exchange factor 3 (EPAC1) (AID 1645888); conditions: Rap1B-BODIPY-GDP nucleotide exchange, fluorescence; series mostly up to 30.8 µM
In short: (§1)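 Measured: fluorescence of BODIPY-GDP bound to Rap1B, which falls as exchange proceeds. Conditions include 50 uM competing GDP, 5 and 30 min reads, and a later cAMP challenge for antagonist detection.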

[13] = molecular target: Rap guanine nucleotide exchange factor 3 (Homo sapiens) (UniProt O95398); assay: Counterscreen qHTS for agonist of cAMP-regulated guanine nucleotide exchange factor 3 (EPAC1) (AID 1645889); conditions: EPAC1 Rap1B-BODIPY-GDP exchange, fluorescence; series mostly up to 30.8 µM; further: nearly all actives have a fitted effect of over 40% in size
In short: as §1

Papain (Carica papaya) = Papain (Carica papaya) (UniProt P00784); assay: Primary qHTS assay for inhibitors of the protease papain (AID 1645873); conditions: papain Z-FR-AMC cleavage, AMC fluorescence; series mostly up to 49.8 µM;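 further: papain turnover of Z-FR-AMC read as the AMC fluorescence gain over 10 min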
[14] = molecular target: Rap guanine nucleotide exchange factor 4 (Homo sapiens) (UniProt Q8WZA2); assay: Confirmatory qHTS for antagonist of cAMP-regulated guanine nucleotide exchange factor 4 (EPAC2) (AID 1645885); conditions: EPAC2 Rap1B-BODIPY-GDP exchange fluorescence, biochemical; series mostly up to 114 µM; further: nearly all actives have a fitted effect of over 25% in size

Chain of Papain (Carica papaya) (P00784 whole entry, looked up): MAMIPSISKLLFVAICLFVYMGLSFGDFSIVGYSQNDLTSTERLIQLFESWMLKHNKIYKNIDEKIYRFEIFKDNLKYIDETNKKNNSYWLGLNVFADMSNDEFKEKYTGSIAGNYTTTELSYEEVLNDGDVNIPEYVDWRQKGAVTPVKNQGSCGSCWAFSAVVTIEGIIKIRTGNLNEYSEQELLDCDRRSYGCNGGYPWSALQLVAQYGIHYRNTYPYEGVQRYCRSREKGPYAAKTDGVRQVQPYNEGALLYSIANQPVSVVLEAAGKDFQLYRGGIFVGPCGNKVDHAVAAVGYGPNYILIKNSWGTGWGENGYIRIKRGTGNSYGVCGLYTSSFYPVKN
Chain of Rap guanine nucleotide exchange factor 4 (Homo sapiens) (Q8WZA2 whole entry, looked up): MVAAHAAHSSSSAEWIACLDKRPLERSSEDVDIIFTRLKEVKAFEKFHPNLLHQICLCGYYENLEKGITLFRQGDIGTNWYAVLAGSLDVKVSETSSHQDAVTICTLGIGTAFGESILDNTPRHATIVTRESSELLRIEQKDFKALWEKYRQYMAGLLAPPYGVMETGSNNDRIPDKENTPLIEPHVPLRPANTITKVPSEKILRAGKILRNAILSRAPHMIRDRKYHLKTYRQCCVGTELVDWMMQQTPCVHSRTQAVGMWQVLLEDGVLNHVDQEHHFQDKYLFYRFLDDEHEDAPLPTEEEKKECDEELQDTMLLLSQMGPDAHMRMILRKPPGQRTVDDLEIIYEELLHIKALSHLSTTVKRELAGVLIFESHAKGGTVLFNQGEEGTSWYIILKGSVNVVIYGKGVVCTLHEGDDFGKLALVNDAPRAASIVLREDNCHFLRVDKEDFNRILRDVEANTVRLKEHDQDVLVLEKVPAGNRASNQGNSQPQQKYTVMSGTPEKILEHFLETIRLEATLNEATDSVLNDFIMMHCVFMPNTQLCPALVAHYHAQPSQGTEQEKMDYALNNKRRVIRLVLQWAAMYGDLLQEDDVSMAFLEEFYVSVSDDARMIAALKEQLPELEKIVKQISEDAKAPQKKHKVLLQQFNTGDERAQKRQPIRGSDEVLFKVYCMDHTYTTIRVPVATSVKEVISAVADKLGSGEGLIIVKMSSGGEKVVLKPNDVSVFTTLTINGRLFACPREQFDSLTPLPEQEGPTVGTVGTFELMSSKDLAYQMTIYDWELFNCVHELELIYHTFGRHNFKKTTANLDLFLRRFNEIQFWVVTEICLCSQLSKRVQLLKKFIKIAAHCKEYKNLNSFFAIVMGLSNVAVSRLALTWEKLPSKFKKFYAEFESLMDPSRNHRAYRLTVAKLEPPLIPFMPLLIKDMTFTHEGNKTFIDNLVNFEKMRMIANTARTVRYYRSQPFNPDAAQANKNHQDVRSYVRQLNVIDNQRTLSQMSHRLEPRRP
Chain of Cytochrome P450 2C9 (Homo sapiens) (P11712 whole entry, looked up): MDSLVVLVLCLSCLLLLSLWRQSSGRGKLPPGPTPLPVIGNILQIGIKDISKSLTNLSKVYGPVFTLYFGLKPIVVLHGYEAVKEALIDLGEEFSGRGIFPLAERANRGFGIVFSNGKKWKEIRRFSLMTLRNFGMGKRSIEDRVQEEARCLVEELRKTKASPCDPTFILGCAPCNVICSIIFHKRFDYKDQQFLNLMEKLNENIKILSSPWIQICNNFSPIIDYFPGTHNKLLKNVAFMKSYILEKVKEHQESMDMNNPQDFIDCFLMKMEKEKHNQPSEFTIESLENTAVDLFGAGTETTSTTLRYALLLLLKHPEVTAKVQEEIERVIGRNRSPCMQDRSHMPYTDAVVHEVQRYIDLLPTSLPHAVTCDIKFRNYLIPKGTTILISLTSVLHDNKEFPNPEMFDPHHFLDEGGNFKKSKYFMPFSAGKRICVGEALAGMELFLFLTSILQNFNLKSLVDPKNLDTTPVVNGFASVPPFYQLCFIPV
Chain of Rap guanine nucleotide exchange factor 3 (Homo sapiens) (O95398 whole entry, looked up): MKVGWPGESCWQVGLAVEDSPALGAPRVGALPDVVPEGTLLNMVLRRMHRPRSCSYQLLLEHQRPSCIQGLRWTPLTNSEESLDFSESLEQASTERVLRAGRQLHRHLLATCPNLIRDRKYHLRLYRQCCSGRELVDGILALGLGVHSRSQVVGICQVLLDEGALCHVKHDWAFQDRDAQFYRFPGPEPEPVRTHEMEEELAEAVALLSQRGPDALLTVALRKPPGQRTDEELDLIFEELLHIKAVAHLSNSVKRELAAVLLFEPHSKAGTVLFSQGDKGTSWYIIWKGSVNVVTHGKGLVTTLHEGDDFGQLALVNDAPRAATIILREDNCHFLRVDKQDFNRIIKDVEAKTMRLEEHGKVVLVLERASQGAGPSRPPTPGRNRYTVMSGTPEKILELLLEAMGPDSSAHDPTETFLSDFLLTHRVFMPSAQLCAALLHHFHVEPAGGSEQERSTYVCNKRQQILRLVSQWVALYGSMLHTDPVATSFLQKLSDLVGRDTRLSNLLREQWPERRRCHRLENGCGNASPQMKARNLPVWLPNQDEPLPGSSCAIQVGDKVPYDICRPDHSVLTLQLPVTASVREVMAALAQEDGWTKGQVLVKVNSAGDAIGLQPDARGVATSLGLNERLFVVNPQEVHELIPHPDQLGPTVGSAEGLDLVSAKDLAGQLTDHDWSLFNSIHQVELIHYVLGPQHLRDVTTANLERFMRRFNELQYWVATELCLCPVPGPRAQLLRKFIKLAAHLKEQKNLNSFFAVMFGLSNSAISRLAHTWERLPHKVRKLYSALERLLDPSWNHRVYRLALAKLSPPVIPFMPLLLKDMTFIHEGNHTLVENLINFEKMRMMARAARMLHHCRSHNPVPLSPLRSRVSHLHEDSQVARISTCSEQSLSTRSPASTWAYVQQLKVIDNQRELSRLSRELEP
Chain of Cytochrome P450 2D6 (Homo sapiens) (P10635 whole entry, looked up): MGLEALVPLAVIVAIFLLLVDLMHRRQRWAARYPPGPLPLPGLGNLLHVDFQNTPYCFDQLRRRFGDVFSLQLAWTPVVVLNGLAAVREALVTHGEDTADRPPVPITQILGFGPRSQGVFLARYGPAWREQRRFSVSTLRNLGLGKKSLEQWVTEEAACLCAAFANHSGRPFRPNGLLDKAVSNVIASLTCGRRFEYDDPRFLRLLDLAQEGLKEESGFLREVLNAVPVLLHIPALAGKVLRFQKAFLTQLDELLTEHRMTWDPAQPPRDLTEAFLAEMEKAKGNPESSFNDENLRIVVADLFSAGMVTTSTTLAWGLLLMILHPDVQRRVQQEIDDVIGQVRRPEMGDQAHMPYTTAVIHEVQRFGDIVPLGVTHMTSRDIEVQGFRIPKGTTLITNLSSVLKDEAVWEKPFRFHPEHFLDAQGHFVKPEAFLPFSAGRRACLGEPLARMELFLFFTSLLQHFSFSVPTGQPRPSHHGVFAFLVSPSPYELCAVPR

S=C(SSC(=S)N1CCCCC1)N1CCCCC1
Potency [1]: inactive
Potency [2]: inactive
Potency [3]: inactive
Potency [4]: 1.12 µM (active)

CC1(C)CC/C(=C/c2ccc(Cl)cc2)C1(O)Cn1cncn1 (centres undefined)
Potency [1]: inactive
Potency [2]: inactive
Potency [5]: 0.611 µM (active)

CS(=O)(=O)c1ccc(C(=O)C2C(=O)CCCC2=O)c([N+](=O)[O-])c1
Potency [1]: inactive
Potency [2]: inactive
Potency [5]: 26.4 µM (active)
Potency [6]: inactive
Potency [7]: inactive

C[C@H]([C@H](O)CCC(C)(C)O)[C@H]1CC[C@@]2(O)C3=CC(=O)[C@@H]4C[C@@H](O)[C@@H](O)C[C@]4(C)[C@@H]3CC[C@]12C
Potency [1]: inactive

O=S(=O)(O)C(F)(F)C(F)(F)C(F)(F)C(F)(F)F
Potency [1]: inactive
Potency [2]: inactive
Potency [3]: inactive
Potency [5]: 18.9 µM (active)
Potency [6]: inactive
Potency [7]: inactive

O=C(Nc1ccccc1-c1ccc(Cl)cc1)c1cccnc1Cl
Potency [1]: inactive
Potency [2]: inactive
Potency [3]: 22.4 µM (active)
Potency [5]: inactive
Potency [6]: inactive

CN[C@@H](C)[C@H](O)c1ccccc1
Potency [1]: inactive
Potency [2]: inactive
Potency [5]: inactive
Potency [6]: inactive
Potency [7]: inactive

O=[N+]([O-])/N=C1\NCCN1Cc1ccc(Cl)nc1
Potency [1]: inactive
Potency [2]: inactive
Potency [5]: inactive
Potency [8]: inactive
activity change, negative = inhibition [4]: -0.0091%
Potency [6]: inactive
Potency [7]: inactive

CCCCOC(=O)c1ccccc1C(=O)OCc1ccccc1
Potency [1]: inactive
Potency [2]: inactive
Potency [5]: 8.2 µM (active)
outcome [9]: inactive
outcome [10]: inactive
activation [11]: 4.15% [at 17.1 µM] (inactive)
outcome [12]: inactive
outcome [13]: inactive

COC(=O)c1cncn1C(C)c1ccccc1 (centres undefined)
Potency [1]: inactive
Potency [2]: inactive
Potency [5]: 11 µM (active)
Potency [8]: inactive
Potency [4]: inactive
Potency [6]: inactive
Potency [7]: inactive

C=CC(=O)NCNC(=O)C=C
Potency [1]: inactive
Potency [5]: inactive

CCN1CCN(C(=O)Cc2ccc(Nc3ncc(F)c(Nc4ccc(C(=O)Nc5ccccc5Cl)cc4)n3)cc2)CC1
Potency [1]: inactive
Potency [5]: 1.9 µM (active)
Potency [8]: 22.4 µM (active)
Potency [4]: 8.91 µM (active)
Potency [6]: 2.31 µM (active) and 2.63 µM (active)
Potency [7]: 2.31 µM (active) and 2.35 µM (active)

CCOP(=O)(OCC)C(C)NC(=O)N(CCCl)N=O (centres undefined)
Potency [1]: inactive
Potency [8]: inactive
Potency [4]: inactive
activity change, negative = inhibition [4]: -18.4%
Potency [6]: inactive

COCC1(CO)C(=O)C2CCN1CC2 (centres undefined)
Potency [1]: inactive
Potency [5]: inactive
Potency [8]: inactive
activity change, negative = inhibition [4]: -14.4%

CC(C)Oc1cccc(NC(=O)c2ccccc2C(F)(F)F)c1
Potency [1]: inactive
Potency [5]: 5.97 µM (active)
Potency [6]: 21.7 µM (active)
Potency [7]: 24.3 µM (active)

O=c1[nH]c2ccc(Cl)cc2c(N[C@@H]2CN3CCC2CC3)c1-c1nc2ccccc2[nH]1
Potency [1]: inactive
Potency [3]: 1.69 µM (active) and 2.39 µM (active)
Potency [5]: 10.7 µM (active) and 8.49 µM (active)
activity change, negative = inhibition [4]: -97.1%
Potency [6]: 64.9 nM (active) and 83.3 nM (active)
Potency [7]: 51.5 nM (active) and 83.3 nM (active)

CCCCc1ccc(C(=O)O)nc1
Potency [1]: inactive
Potency [3]: inactive
Potency [5]: inactive
Potency (Papain (Carica papaya)): inactive

CN(C)[C@@H]1C(=O)C(C(N)=O)=C(O)[C@@]2(O)C(=O)C3=C(O)c4c(O)cccc4[C@@](C)(O)[C@H]3[C@H](O)[C@@H]12
Potency [1]: inactive
Potency [5]: inactive
Potency [8]: inactive
Potency [4]: inactive
activity change, negative = inhibition [4]: -8.27%
Potency [7]: inactive
outcome [10]: inactive
outcome [11]: inactive
Potency [14]: inactive

CC(=O)Nc1ccc(OC[C@](C)(O)C(=O)Nc2ccc([N+](=O)[O-])c(C(F)(F)F)c2)cc1
Potency [1]: inactive
Potency [5]: 9.52 µM (active)
Potency [8]: inactive
activity change, negative = inhibition [4]: 0.0964%
Potency [7]: inactive

Cc1ccccc1-n1c(Cn2cnc3c(N)ncnc32)nc2cccc(C)c2c1=O
Potency [1]: inactive
Potency [8]: inactive
Potency [4]: inactive

CCCN1CCO[C@@H]2c3cc(O)ccc3OC[C@H]21
Potency [1]: inactive
Potency [8]: inactive
Potency [4]: inactive
Potency (Papain (Carica papaya)): inactive
Potency [6]: inactive
Potency [7]: inactive

O=c1cccc2n1CC1CNC[C@H]2C1
Potency [1]: inactive
Potency [8]: inactive
activity change, negative = inhibition [4]: -15.2%
Potency [6]: inactive
Potency [7]: inactive

Cc1ccccc1-n1c(Cn2ncc3c(N)ncnc32)nc2cccc(C)c2c1=O
Potency [1]: inactive
Potency [5]: 13.5 µM (active)
Potency [8]: inactive
activity change, negative = inhibition [4]: -50.6%

O=C(O)CNC(=O)c1c(O)c2ccccc2n(Cc2ccccc2)c1=O
Potency [1]: inactive
Potency [8]: inactive
activity change, negative = inhibition [4]: 2.25%
Potency [6]: inactive

O=C(N[C@H]1CN2CCC1CC2)c1ccc(Cl)cc1
Potency [1]: inactive
Potency [8]: inactive
activity change, negative = inhibition [4]: 4.38%
Potency (Papain (Carica papaya)): inactive
Potency [6]: inactive
Potency [7]: inactive

CC1=C(O)C(=O)C=C2C1=CC=C1[C@@]2(C)CC[C@@]2(C)[C@@H]3C[C@](C)(C(=O)O)CC[C@]3(C)CC[C@]12C
Potency [1]: inactive
Potency [5]: 12 µM (active)
Potency [4]: 14.1 µM (active)
Potency [6]: 1.48 µM (active)
Potency [7]: 1.66 µM (active)
